Each structure is given as a SMILES string. Among all 22,000 compounds or so, about 1,100 (5%) were called active. The entries come from a sample that favours actives as a whole. A number with no mark means an inactive call. Cut-off read from the data, not from the text of the source: active = activity score above about 55%; inconclusive = no clear call, values can overlap the other calls; inactive = below that.

Data on 56 compounds can be found in PubChem BioAssay AID651903 (Broad Institute, 2012).

This assay can be described thus: T. cruzi growth inside host cells – cell-based, plate reader, single point, set 2, primary screen (AID 651903).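 Note: parasites and compound incubated about four days before reading; 0% = median of neutral control wells.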 The following applies: intracellular Trypanosoma cruzi in host cells, at 5.01 µM, hits give high values.
As to `C[C@@H]1CN([C@H](C)CO)C(=O)c2cccc(NC(=O)c3nc4ccccc4s3)c2O[C@@H]1CN(C)Cc1ccc(Oc2ccccc2)cc1`, the activity score (inhibition) was 24.2%.
As for `C[C@H](CO)N1C[C@H](C)[C@@H](CN(C)C(=O)Nc2ccccc2)Oc2c(NC(=O)CCCCCC(=O)Nc3ccccc3N)cccc2C1=O`, the activity score (inhibition) was -11.7%.
For the compound `O=C(NO)c1ccc(C(=O)N/N=C/c2ccc([N+](=O)[O-])c(O)c2)cc1`, the activity score (inhibition) is 1.55%.
In the case of `COc1ccc(S(=O)(=O)N(C)C[C@H]2Oc3c(NS(=O)(=O)c4ccc(F)cc4)cccc3C(=O)N([C@H](C)CO)C[C@H]2C)cc1`, the activity score (inhibition) is 71.9% (active).
In the case of `C[C@@H]1CN([C@@H](C)CO)C(=O)c2cccc(NC(=O)C3CCOCC3)c2O[C@H]1CN(C)C(=O)NC1CCCCC1`, the activity score (inhibition) is 2.53%.
Take `C[C@H](CO)N1C[C@H](C)[C@H](CN(C)S(=O)(=O)c2ccccc2)Oc2c(NC(=O)CCCCCC(=O)Nc3ccccc3N)cccc2C1=O`: the activity score (inhibition) is 58.6% (active).
Consider `C[C@H](CO)N1C[C@H](C)[C@H](CN(C)S(=O)(=O)c2cccs2)Oc2ccc(NS(=O)(=O)c3ccc(Cl)cc3)cc2CC1=O`, for which the activity score (inhibition) is -17%.
With `C[C@H](CO)N1C[C@H](C)[C@H](CN(C)S(=O)(=O)c2ccc(F)cc2)Oc2ncc(-c3ccc(F)cc3)cc2C1=O`, the activity score (inhibition) is 30.4%.
In the case of `C[C@@H]1CN([C@H](C)CO)C(=O)Cc2cc(NC(=O)c3ccncc3)ccc2O[C@@H]1CN(C)Cc1ccncc1` it was -11.9%.
On to `C[C@H](CO)N1C[C@H](C)[C@@H](CN(C)S(=O)(=O)c2ccc(F)cc2)Oc2c(NC(=O)Nc3ccccc3)cccc2C1=O`, for which the activity score (inhibition) was 14.1%.
`C[C@@H]1CN([C@@H](C)CO)C(=O)c2cccc(NS(=O)(=O)c3ccc(F)cc3)c2O[C@@H]1CN(C)Cc1ccc(C(=O)O)cc1`: the activity score (inhibition) is -4.66%.
For the compound `Cc1ccc(S(=O)(=O)Nc2ccc3c(c2)CC(=O)N([C@@H](C)CO)C[C@H](C)[C@H](CN(C)Cc2ccc(C(=O)Nc4ccccc4N)cc2)O3)cc1`, the activity score (inhibition) was 66.2% (active).
Take `C[C@H](CO)N1C[C@H](C)[C@H](CN(C)CC2CCCCC2)Oc2ccc(NC(=O)CCN3CCOCC3)cc2CC1=O`: the activity score (inhibition) was -39.1%.
Turning to `CNC[C@H]1Oc2ccc(NS(=O)(=O)c3ccc(F)cc3)cc2C(=O)N([C@@H](C)CO)C[C@@H]1C`, the activity score (inhibition) is -7.11%.
To `C[C@@H]1CN([C@H](C)CO)C(=O)c2cccc(NC(=O)CCCCCC(=O)Nc3ccccc3N)c2O[C@@H]1CN(C)C(=O)Nc1ccccc1` belongs 16.9%; to `C[C@H]1CN([C@@H](C)CO)C(=O)Cc2cc(NC(=O)Nc3ccc(F)cc3)ccc2O[C@H]1CN(C)S(=O)(=O)c1ccccc1`, 10.9%; to `C[C@@H]1CN([C@@H](C)CO)C(=O)c2cccc(NC(=O)Nc3ccc(F)cc3)c2O[C@@H]1CN(C)C(=O)Nc1ccccc1`, -2.37%.
`COc1ccc(S(=O)(=O)Nc2ccc3c(c2)C(=O)N([C@@H](C)CO)C[C@@H](C)[C@@H](CN(C)S(C)(=O)=O)O3)cc1`: the activity score (inhibition) is -8.35%.
In the case of `C[C@H]1CN([C@@H](C)CO)C(=O)c2cccc(NC(=O)c3cnccn3)c2O[C@@H]1CN(C)Cc1ccc(Oc2ccccc2)cc1`, the activity score (inhibition) is 38.8%.
As to `Cc1ccc(S(=O)(=O)N(C)C[C@@H]2Oc3ccc(NS(=O)(=O)c4c(C)noc4C)cc3CC(=O)N([C@H](C)CO)C[C@H]2C)cc1`, the activity score (inhibition) is 4.67%.
In the case of `C[C@H]1CN([C@@H](C)CO)C(=O)c2cccc(NC(=O)C3CCCCC3)c2O[C@H]1CN(C)Cc1ccc(C(F)(F)F)cc1`, the activity score (inhibition) was 6.51%.
As to `COc1ccc(S(=O)(=O)Nc2ccc3c(c2)CC(=O)N([C@@H](C)CO)C[C@@H](C)[C@@H](CN(C)Cc2ccc(C(=O)Nc4ccccc4N)cc2)O3)cc1`, the activity score (inhibition) was 54%.
As for `O=C(N/N=C/c1ccc(O)cc1Br)c1ccccc1O`, the activity score (inhibition) was -10.3%.
`C[C@@H]1CN([C@@H](C)CO)C(=O)c2cccc(NC(=O)c3nc4ccccc4s3)c2O[C@H]1CN(C)S(=O)(=O)c1cccs1`: the activity score (inhibition) was 28.4%.
As for `COc1ccc(S(=O)(=O)Nc2ccc3c(c2)C(=O)N([C@H](C)CO)C[C@@H](C)[C@@H](CN(C)Cc2ccccc2)O3)cc1`, the activity score (inhibition) was -14.1%.
On to `C[C@H]1CN([C@@H](C)CO)C(=O)c2cccc(NC(=O)CCCCCC(=O)Nc3ccccc3N)c2O[C@@H]1CN(C)CC1CCCCC1`, for which the activity score (inhibition) was 81.9% (active).
For `C[C@@H]1CN([C@@H](C)CO)C(=O)c2cc(NC(=O)c3ccncc3)ccc2O[C@@H]1CN(C)Cc1ccncc1`, the activity score (inhibition) is -7.68%.
For the compound `C[C@@H]1CN([C@H](C)CO)C(=O)c2cccc(NC(=O)c3nc4ccccc4s3)c2O[C@@H]1CN(C)C`, the activity score (inhibition) is -35.8%.
For `C[C@H](CO)N1C[C@H](C)[C@@H](CN(C)S(C)(=O)=O)Oc2c(NC(=O)c3ccc(-c4nccs4)cc3)cccc2C1=O`, the activity score (inhibition) was -3.29%.
In the case of `COc1ccc(S(=O)(=O)Nc2cccc3c2O[C@H](CN(C)S(=O)(=O)c2ccc(OC)cc2)[C@@H](C)CN([C@H](C)CO)C3=O)cc1` it was 8.53%; in that of `COc1ccc(NC(=O)Nc2cccc3c2O[C@H](CN(C)S(=O)(=O)c2cn(C)cn2)[C@H](C)CN([C@@H](C)CO)C3=O)cc1`, -20.8%.
On to `C[C@H]1CN([C@@H](C)CO)C(=O)Cc2cc(NC(=O)Nc3ccc(C(F)(F)F)cc3)ccc2O[C@H]1CN(C)Cc1ccc(C(=O)O)cc1`, for which the activity score (inhibition) was -28.2%.
Turning to `Cc1noc(C)c1NC(=O)N(C)C[C@H]1Oc2ccc(NC(=O)Nc3ccc(C(F)(F)F)cc3)cc2CC(=O)N([C@@H](C)CO)C[C@@H]1C`, the activity score (inhibition) is -4.63%.
Take `C[C@H](CO)N1C[C@H](C)[C@H](CN(C)Cc2ccc(-c3ccccc3)cc2)Oc2ccc(NC(=O)Nc3ccc(F)cc3)cc2CC1=O`: the activity score (inhibition) is 58.8% (active).
On to `C[C@@H]1CN([C@@H](C)CO)C(=O)CCCn2cc(nn2)CO[C@@H]1CN(C)Cc1cccc(O)c1`, for which the activity score (inhibition) is -17.1%.
To `C[C@@H]1CN([C@H](C)CO)C(=O)Cc2cc(NS(=O)(=O)c3ccc(Cl)cc3)ccc2O[C@@H]1CN(C)S(=O)(=O)c1ccc(Cl)cc1` belongs 67.3% (active); to `C[C@H]1CN([C@@H](C)CO)C(=O)c2cccc(NC(=O)Nc3ccccc3)c2O[C@H]1CN(C)Cc1ccc(Oc2ccccc2)cc1`, 13.5%.
In the case of `C[C@@H]1CN([C@H](C)CO)C(=O)Cc2cc(NC(=O)CCC(F)(F)F)ccc2O[C@@H]1CN(C)CC1CCCCC1` it was -9.63%; in that of `Cc1noc(C)c1NC(=O)Nc1ccc2c(c1)C(=O)N([C@H](C)CO)C[C@H](C)[C@@H](CN(C)C(=O)Nc1ccccc1)O2`, -16.8%.
`C[C@@H]1CN([C@H](C)CO)C(=O)Cc2cc(NC(=O)Nc3ccc4c(c3)OCO4)ccc2O[C@H]1CN(C)Cc1ccc(C(F)(F)F)cc1`: the activity score (inhibition) was 64.6% (active).
In the case of `Cc1noc(C)c1S(=O)(=O)Nc1ccc2c(c1)C(=O)N([C@H](C)CO)C[C@H](C)[C@H](CN(C)S(=O)(=O)c1cn(C)cn1)OCCCC[C@@H](C)O2` it was -39.1%; in that of `COc1ccc(S(=O)(=O)N(C)C[C@H]2Oc3ccc(NS(=O)(=O)c4ccc(C)cc4)cc3CC(=O)N([C@@H](C)CO)C[C@@H]2C)cc1`, -20.8%; in that of `C[C@@H]1CN([C@H](C)CO)C(=O)Cc2cc(NC(=O)c3ccncc3)ccc2O[C@H]1CN(C)Cc1ccc(-c2ccccc2)cc1`, 57.2% (active).
As to `C[C@@H]1CN([C@H](C)CO)C(=O)Cc2cc(NC(=O)NC3CCCCC3)ccc2O[C@H]1CN(C)Cc1ccc(Cl)c(Cl)c1`, the activity score (inhibition) was 7.26%.
With `C[C@H](CO)N1C[C@H](C)[C@H](CN(C)C(=O)Nc2ccc3c(c2)OCO3)Oc2ncc(C#Cc3cccc(F)c3)cc2C1=O`, the activity score (inhibition) was 25.3%.
For `C[C@H]1CN([C@@H](C)CO)C(=O)Cc2cc(NC(=O)Nc3cccc4ccccc34)ccc2O[C@H]1CN(C)CC1CC1`, the activity score (inhibition) is -24.3%.
To `C[C@H]1CN([C@@H](C)CO)C(=O)Cc2cc(NC(=O)NC3CCCCC3)ccc2O[C@@H]1CN(C)Cc1ccc(Oc2ccccc2)cc1` belongs 75.3% (active).
For `C[C@H]1CN([C@@H](C)CO)C(=O)Cc2cc(NC(=O)Cc3ccccc3)ccc2O[C@@H]1CN(C)Cc1ccc(Cl)c(Cl)c1`, the activity score (inhibition) is 41.9%.
For `COc1ccc(NC(=O)Nc2ccc3c(c2)CC(=O)N([C@H](C)CO)C[C@H](C)[C@H](CN(C)S(=O)(=O)c2ccccc2)O3)cc1`, the activity score (inhibition) is -4.14%.
In the case of `C[C@@H]1CN([C@@H](C)CO)C(=O)c2cc(NS(=O)(=O)c3ccccc3)ccc2O[C@@H]1CN(C)Cc1ccc(C(=O)Nc2ccccc2N)cc1`, the activity score (inhibition) is 34.8%.
In the case of `COc1ccc(NC(=O)Nc2ccc3c(c2)CC(=O)N([C@@H](C)CO)C[C@@H](C)[C@@H](CN(C)Cc2ccc(C(F)(F)F)cc2)O3)cc1`, the activity score (inhibition) is 76% (active).
For `Cc1ccc(S(=O)(=O)N(C)C[C@@H]2Oc3ccc(NC(=O)Cn4cnnn4)cc3CC(=O)N([C@H](C)CO)C[C@H]2C)cc1`, the activity score (inhibition) was 9.72%.
For `C[C@@H]1CCCCO[C@@H](CN(C)Cc2ccc(C(F)(F)F)cc2)[C@@H](C)CN([C@H](C)CO)C(=O)c2cc(NC(=O)Nc3ccccc3)ccc2O1`, the activity score (inhibition) is 67.7% (active).
With `COc1ccc(CN(C)C[C@@H]2Oc3ccc(NC(=O)c4ccncc4)cc3CC(=O)N([C@H](C)CO)C[C@H]2C)cc1`, the activity score (inhibition) was -3.55%.
In the case of `C[C@H]1CN([C@@H](C)CO)C(=O)Cc2cc(NC(=O)Cc3cn(C)c4ccccc34)ccc2O[C@@H]1CN(C)Cc1ccccc1`, the activity score (inhibition) was 57.4% (active).
With `Cc1ccc(CN(C)C[C@@H]2OCc3cnnn3CCCC(=O)N([C@@H](C)CO)C[C@H]2C)cc1`, the activity score (inhibition) was -0.307%.
